# Reference: PubChem BioAssay AID1159506 (National Center for Advancing Translational Sciences (NCATS), 2015)
# Over roughly 59,000 sequences, the read-out has its median near -0.00055; the lowest 2% begin near -2. The sample as a whole holds a higher share of the lowest values than the screen did.
# Assay: Identification of proteins required for the processing of the EWS-FLI1 nascent transcript;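 also: robust z of luciferase light less the median z of siRNAs with the same seed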
# Details: TC32 Ewing sarcoma NR0B1-luc vs CMV-luc (EWS-FLI1 target promoter against control promoter), 48 h; screened at 20 nM (by protocol)
# Summary of the method: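 Readout: OneGlo luminescence, 48 h post-transfection, TC32-NR0B1-luc vs TC32-CMV-luc in parallel. siRNA 20 nM final, RNAiMax lipid, 600 cells/well; z-score-MAD transformed, then seed-adjusted.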
row,Sequence,seed-corrected z-score
1,UUGUGGUCAAUGCCCUUGG against UBIAD1,-0.444
2,UCAGGGCUCAGACAGGACU against TSC22D3,-2.02
3,UCGCUGAUUAGCUUUCUCC against CUX2,0.0999
4,AUUCUCGUCAGUGAGCUCC against POLR2C,-0.262
5,UAGCUUCAAUACUUCAUCC against LRRC27,-0.986
6,AUUGUGACUAUUAUGAGUC against MTND5P10,-0.792
7,AAUGCUAUUACGGUUGAUG against FBXL6,-0.269
8,UAAGUACUCUCAACACUGC against PIN4P1,0.00579
9,UCAAUUCCCAGGGUAAAGG against PIGN,-2.84
10,UCAGGAACACCGAGUACUC against S100A5,-0.776
11,UUAAUUACUCUCUUCAAUG against UGT2B7,-0.533
12,ACAGGAGCCACCCUAAAAG against WDR86,0.75
13,UAAGCAGUAGAGUUAGUUC against LINC01249,0.231
14,UAUGGAGAGAGAAUAACUG against SDHC,0.151
15,UUUCCAAUAUUUGAAGGUG against IFNK,-0.532
16,UAUUUGUUUCACCUCACUG against DNAJC8,1.25
17,UCAUUUCGCACAGCUUCCU against RARG,0.369
18,AAAGCGAGUUUUCUCAUCC against COPA,-4.21
19,AAAGGACUGAUGUCUAACC against DHX15,0.0405
20,AAAACUAUUGGUUUCUUCC against GCOM1,-0.0313
21,AAACCUUUUGCAUCUAUGG against GSTA12P,0.753
22,AAUUCUUUUUGUCUGGAUC against PRSS35,0.405

row,Sequence,seed-corrected z-score
1,UGAACAGUCGCCGCUCUCU against ZNF418,0.482
2,AUGUGGACAACCUUCUUUG against RPS10P9,-1.14
3,UUUCUUAGAAAGCGGUUCC against MORN5,-0.0295
4,UUCCUAAUACCACAAUUGC against NKIRAS1,-0.00171
5,AAAUCUGCACUCUUGGUCA against RGS11,-2.54
6,UCAGGUGGUAGGGAGGUUG against UBE2L6,-2.37
7,UUAGUCUUCCCGGAUUGCC against ADAR,0.696
8,AUUCCGACCAUGGUAAAUG against NAAA,0.829
9,UAUAGGCCUGCUGAGAUCG against GALT,0.826
10,UCCUUGGACAUCAAGAGCC against C16orf91,-0.516
11,UUGAAGACCAGGUAUUCCC against AGBL4,-0.596
12,UUCGGUCUCAGGACUAUUG against KAT6A,0.686
13,UUCGAGAGACUGACAUGCG against SYT14P1,-0.0146
14,UUUGUUCAUCACGAAAGUC against SDHAF3,-0.383
15,UUUAUAAAGAGGGUGGAUC against SGCB,-0.0761
16,UUGGGAUAUAUUUAGCGGC against ITGB1BP2,-2.58
17,UUAUUGUUCUUUCGGAUCC against SELP,0.564
18,UACAGCAUAAUCUCAUUUG against BPY2,0.91
19,UAAUAUAUUGUCCAUUUAC against OSTC,0.401
20,UUUAGAUCUAGAAUUACAC against SPESP1,-0.539
21,UAUAACAGCAGUAUCUGUC against TMEM215,0.183
22,ACCUCCAAAAUUUCACUGC against ZSCAN10,0.616

row,Sequence,seed-corrected z-score
1,UUGAGUUUGUCACAGUUUC against SH3BP2,0.349
2,UAGGUAGAAGUGAUUGUUC against ZFAND4,0.956
3,UAUUUGAAGCUCCAGGGUG against FBXL15,0.429
4,UCUGGUUUUUGUACCCGCC against LOC403323,-0.673
5,UGAAACACCAUUAAAACGG against TDG,0.355
6,UGUGGAUUCGCAUUCGUGC against WNT10B,-0.172
7,UUCUUUUCCACCUCCAUAG against HDGF,-12.4
8,UGAGUUGAACACGUAGCCC against ALPI,0.286
9,UUCCUUGUUAGCACAGACC against GSR,-0.669
10,ACUGUUCCCAACAAGGUCC against UBXN4,1.66
11,UUGGAGUUCAGGAUCCUCU against MYO19,0.563
12,UCUUUGUACGCAUCAAGUG against NPY1R,-0.0164
13,UGACUAUUAAGAUAUGAAG against ZNF121,-2.14
14,UACGGGUGCAGUAGUGGUG against RGR,-0.158
15,UAUCUAAUUGAUGACAUGC against ETAA1,0.0808
16,UUACGUAUGCACCAUUUGC against SLC35D1,0.196
17,UCAUUGUCUUCUAUCAAUC against FYN,-0.739
18,UUAGCGGACGGAGGAAUUG against IDH3G,0.0869
19,UUCAGCAUCACGAACAUCC against SRSF10,-1.61
20,UUCGGCUUCACUGUUAUCC against TNR,-2.16
21,AAAAGGUAAACAGUGCUGG against HCAR1,-2.61
22,UUGCUCACAAUAAAAUAGC against GPR89A,-0.56

row,Sequence,seed-corrected z-score
1,UCCUGGAUACCUAACACCC against USP26,0.09
2,UUGCUUUCCACAACGAGAU against CHL1-AS2,-0.29
3,UUAACUGCACCAUCAGUGU against S100A8,-3.04
4,CACGUGGCUAUUGUGGAAC against COX6A2,-1.45
5,UACGUAAGAAAUAGGAACG against OR6C76,-2.11
6,UGCCUGUAAAGCCGUCUCC against LINC00705,-0.731
7,UUGGUAUUAUAACAGAUCC against ELMOD1,-9
8,AAAAUGAGAACGUAAAGUC against VN1R5,-0.139
9,UUAGAUCUUGAAAGAGUUC against ETV1,-0.0727
10,UAAAUGACAGAAGCCGUUG against SUCLG1,-0.0373
11,UUCAGGUGGACGAACAGCG against ADAMTS8,-0.634
12,UUCAUGACUCUUGCAUUCC against ZNF473,-0.227
13,UAUUUGACUAGGCGACUUC against NET1,-2.17
14,UUACAUAUCACGUACAUCC against SENP8,0.448
15,UCUCUCAUCAAUAUGCUCU against MTHFD2,0.352
16,UACUCUAUCCGCUGUGCCC against RCC2,-0.853
17,UUCUGUACGCAGGUGAUUG against COL1A1,0.0612
18,UCCAGUUCUUUCUUGGUCG against GTPBP6,0.447
19,UCCAGUUGCACUUCUGUCC against CGREF1,-3.65
